Bioassay records (PubChem BioAssay)
Only some compounds are listed: those with a hit (about 8.7% of all), similar ones and a draw of the others.
Vaccinia mCherry: vaccinia inhibition (mCherry reporter); Vaccinia virus mCherry reporter infection, fluorescence; actives 0.63% (n = 310,000); Potency, µM (doses to about 36.5 µM), for the others: top-dose activity change, negative = inhibition, hits mostly inhibitors; calls by dose curve; tested in A549 cells; further: nearly all actives have a fitted effect of over 35% in size
Pf growth 48h: P. falciparum growth inhibition at 48 hours (one generation); actives 5.9% (n = 310,000); AID 504832; Potency, µM (series often up to 28.7 µM), for the others: top-dose activity change, negative = inhibition, usual class: inhibitors; P. falciparum luciferase growth in erythrocytes, 48 h
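Erythrocytes infected with P. falciparum carrying an integrated firefly luciferase reporter (2% hematocrit, 0.1% parasitemia final) were exposed to compounds in RPMI 1640 with 0.5% Albumax at 37 C, 5% CO2. Growth inhibition was scored as reduced luminescence.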
Pf growth 96h: inhibits malaria parasite growth, 96 h; P. falciparum luciferase reporter growth, 96 h; Potency, µM (doses to about 28.7 µM), for inactives: top-dose activity change, negative = inhibition, actives largely listed as inhibitors; actives 6.9% (n = 320,000); AID 504834
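P. falciparum expressing integrated firefly luciferase, in erythrocytes at 2% hematocrit, 0.05% parasitemia, incubated with compounds 96 h at 37 C, 5% CO2. Growth inhibition read as loss of luminescence; two-generation exposure targets delayed-death apicoplast inhibitors.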
VACV Venus inh: vaccinia inhibition (Venus reporter); Vaccinia virus Venus reporter expression, fluorescence; AID 720580; actives 0.46% (n = 330,000); Potency, µM (top dose mostly 36.5 µM), inactives show top-dose activity change, negative = inhibition, actives largely listed as inhibitors; calls by dose curve; tested in A549 cells; further: nearly all actives have a fitted effect of over 30% in size
AMA1 RON2 block: inhibitors of Plasmodium falciparum AMA1-RON2 interaction. AlphaScreen AMA1-biotinylated RON2 peptide binding. Potency, µM (titrated, usually from 58.2 µM), for the others: at the top dose activity change, negative = inhibition, most hits filed as inhibitors. actives 0.2% (n = 360,000). AID 720542;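 further: 0% = vehicle wells and -100% = peptide control; nearly all actives have a fitted effect of over 45% in size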
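AMA1 (3D7) with his tag at 25 nM final met compounds first, then biotinylated RON2 peptide at 25 nM; detection used donor plus acceptor beads, 10 µg/mL apiece, read by AlphaScreen after 30 min at room temperature.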
* hit, by the source's call; i = inactive; ? = inconclusive; . = no result shown; [ ] = dose if it differs, or a comment. Unless noted, the call rests on the fitted dose curve; in most records, active means well fitted curve in the direction sought with a large enough effect; inconclusive means small, poorly fitted or top-dose-only effect, or another doubt; inactive means no such curve, though single readings can be large; an effect the other way counts as inactive or inconclusive. Unless noted, on the % scale 0 is the no-effect control and ±100 the full control effect; potency means the concentration at half of the fitted maximal effect.

SMILES | Vaccinia mCherry | Pf growth 48h | Pf growth 96h | VACV Venus inh | AMA1 RON2 block
CC(C)[C@@H](COc1ccccc1)N1CCN(Cc2ccccc2)CCC1=O | -17% | ? | 6.6µM* | -6% | -9%
CN1C(=O)c2ccccc2N(C)C1c1ccc(F)cc1 (stereo unspecified) | i | ? | 3% | -19% | 20%
Cc1ccc(CNC(=O)c2ccc3nc4[nH]c5ccccc5c4nc3c2)cc1 | . | ? | -2% | . | .
CC1Sc2ccc(S(=O)(=O)N3CCC(C(=O)NCc4ccc(Cl)cc4)CC3)cc2NC1=O (stereo unspecified) | -16% | 10µM* | 15% | -16% | 15%
COc1ccc(NC(=O)C2CCN(c3ncnc4c3nc3n4CCCCC3)CC2)c(OC)c1 | . | -16% | ? | . | 0%
O=C(Nc1ccc(F)cc1)N1CCC(c2nc3c(nnn3Cc3cccc(Cl)c3)c(=O)[nH]2)CC1 | . | ? | 319% | . | -7%
O=S(=O)(O)c1cc(O)c2ccc(Nc3ccccc3)cc2c1 | ? | . | . | -5% | -23%
COc1cc(C2OC(=O)c3c2ccc(OC)c3OC)ccc1O (stereo unspecified) | . | 7.4µM* | -21% | . | .
CCOC(=O)C1(CCCc2ccccc2)CCN(C(=O)CN2CCOC2=O)CC1 | . | 11% | 15µM* | . | 3%
COc1ccc(N(CC(=O)Nc2ccc3c(c2)OCO3)S(=O)(=O)c2ccc(C)cc2)cc1OC | i | ? | ? | -4% | 11%
COc1ccc(S(=O)(=O)Oc2ccc3ccccc3c2)cc1 | ? | 42% | ? | -26% | 1%
COc1ccc(C(=O)N(Cc2ccccc2)c2cccc(C)c2)cc1S(=O)(=O)N1CCOCC1 | -7% | 10µM* | 5.2µM* | -9% | 38%
Cc1cccc2c(/C=C/c3ccc(N(C)C)cc3)ccnc12 | -18% | . | . | -9% | .
O=C(CNC1CCCCCC1)Nc1ccccc1N1CCCCC1 | . | ? | ? | . | -7%
CCOc1ccc(-c2nc(N)ncc2Oc2cccc(OC)c2)c(O)c1 | -9%[1.46 µM] | . | ? | ? | -4%
Cc1ccccc1NC(=O)Cn1nnc(C(=O)NCCc2ccccc2)c1N | 1% | . | . | 6% | .
COc1ccc(C(=O)/C=C/C(=O)N(CC(=O)NC2CCCCC2)Cc2ccc(F)cc2)c(O)c1 | i | 9.3µM* | 2.3µM* | -20% | -16%
Cn1c(CCC(=O)Nc2ccc(F)cc2)nc2cc(S(=O)(=O)N3CCOCC3)ccc21 | -5% | -25% | ? | 6% | -7%
CCOC(=O)c1c(C)[nH]c(C)c1S(=O)(=O)N1CCC(C(=O)Nc2ccc(C)c(N(C)C)c2)CC1 | i | . | . | 0% | .
Cc1ccc(C)c(N2N=C(C(=O)Nc3cccc(S(=O)(=O)N4CCCCC4)c3)CCC2=O)c1 | -5% | 4.7µM* | 4.7µM* | -15% | -10%
CSCCOC(=O)c1[nH]c2c(c1C)C(=O)CC(c1ccco1)C2 (stereo unspecified) | ? | ? | 3.7µM* | -29% | -25%
O=C(NC(C(=O)c1ccccc1)N1CCOCC1)c1cccs1 (stereo unspecified) | -9% | 76% | 12µM* | -6% | -3%
c1ccc2c(CCc3c[nH]c4ccccc34)ccnc2c1 | ? | . | . | 66% | .
CN(C)CCNC(=O)c1ccc2c(c1)NC(=O)c1ccccc1S2 | . | 12µM* | ? | . | 0%
Cc1cccc(NC(=S)/N=C(\N)Nc2nc(C)c3ccccc3n2)c1 | ? | -2% | 10µM* | -20% | 65%
SMILES | Vaccinia mCherry | Pf growth 48h | Pf growth 96h | VACV Venus inh | AMA1 RON2 block
COc1ccc(S(=O)(=O)CCC(=O)NCCc2ccc(S(N)(=O)=O)cc2)cc1 | . | -12% | 9.3µM* | -6% | 0%
Cc1cc(C)c(S(=O)(=O)n2cnc(C)c2)c(C)c1 | -5% | . | . | -1% | .
Cc1cc(C)c2c(c1)[C@@H]1C=CC[C@@H]1[C@H](c1ccc(S(=O)(=O)N3CCOCC3)cc1)N2 | i | 10µM* | 8% | -6% | -9%
CCCS(=O)(=O)N1CCCC(C(=O)NCCCOC)C1 (stereo unspecified) | -4% | . | . | 1% | .
COCCNC(=O)CSc1nc(-c2cc(OC)c(OC)c(OC)c2)[nH]c1-c1ccc(Cl)cc1 | -11% | . | . | -8% | .
O=C(NCC1CC1)c1onc(CSc2nc3ccccc3[nH]2)c1C(=O)NCC1CC1 | i | ? | 10µM* | -13% | -14%
Cc1ccccc1CNC(=O)C(=O)NCCC1CCCCN1S(=O)(=O)c1cccs1 (stereo unspecified) | -22% | ? | 12µM* | ? | ?
O=C(COc1ccccc1Cl)Nc1ccc(C(=O)O)cc1NC(=O)COc1ccccc1Cl | i | 1% | 6.6µM* | -13% | -24%
COc1ccc(CCN2CCCC(CN(C)Cc3cccc(OC)c3)C2)cc1 (stereo unspecified) | -1% | ? | ? | -10% | -9%
CC1(C)CC(=O)C(C=Nc2ccc3c(c2)OCO3)=C(O)C1 | 0% | 5% | . | -6% | -3%
COc1ccc(NC(=O)CN2C(=O)C(C)(C)c3ccccc32)cc1Cl | -22% | . | . | -10% | .
Cc1cccc2cc(CN(Cc3ccco3)C(c3nnnn3CCc3ccccc3)C(C)C)c(=O)[nH]c12 (stereo unspecified) | . | 1.9µM* | -13% | -27% | -3%
COc1ccc(N2CCN(C(=O)NC34CC5CC(CC(C5)C3)C4)CC2)cc1 | -26% | . | 5.2µM* | ? | -10%
CCc1cccc2c(C#N)cn(CC(=O)NCCOC)c12 | -23% | 10µM* | -21% | -9% | 5%
O=C(c1cccs1)N1CCCC(c2nc3c(nnn3Cc3ccccc3)c(=O)[nH]2)C1 (stereo unspecified) | . | 8.3µM* | 5.9µM* | . | -9%
O=C(c1cccs1)N1CCCC(N2CCN(c3cccc(C(F)(F)F)c3)CC2)C1 (stereo unspecified) | -27% | ? | -13% | -14% | -15%
COC(=O)CSc1nc2ncc(Cl)cc2[nH]1 | . | 25% | 13µM* | 19% | 6%
COc1cc(C(=O)Nc2ccc3nc4n(c(=O)c3c2)CCCC4)ccc1Br | . | 8.3µM* | -3% | . | 7%
COc1ccc(N2C(=O)c3ccccc3NC2c2ccc(OC)c(Cn3cc([N+](=O)[O-])cn3)c2)cc1 (stereo unspecified) | . | ? | 44% | . | 4%
CCOC(=O)C1CCN(CC(=O)c2c(C)[nH]c3cc(C)ccc23)CC1 | . | -30% | 89% | 15% | -4%
CCSC1=NC2(CCN(C(=O)NC3CCCCC3)CC2)N=C1c1ccc(Cl)cc1 | -2% | . | . | -6% | .
O=C(NC(=S)Nc1cc(Cl)ccc1O)c1cccc(Br)c1 | -8% | ? | 3.3µM* | -10% | 84%
CCC1CN(C(=O)N2CCC(C(=O)NCCc3ccc(C)cc3)CC2)c2ccccc2O1 (stereo unspecified) | 2% | . | . | -12% | .
